Results filed as inconclusive are left out. The source made the active and inactive calls. The call rests on the fitted dose curve; in most records, active means well fitted cell-killing curve with a large enough effect; inconclusive means small, poorly fitted or top-dose-only effect, or effect the other way; inactive means no such curve, though single readings can be large or run the other way.
Assay: Quantitative High-Throughput drug screen in 47 multiple myeloma cell lines against the NCATS MIPE library collection: Karpas25_ECACC cell viability assay (AID 1918968; further: nearly all actives have a fitted effect of over 35% in size)
Settings: Karpas25 myeloma viability, CellTiter-Glo ATP, 48 h; series mostly up to 45.8 µM
From the text: PI: Beverly A. Mock Ph.D.
Laboratory of Cancer Biology and Genetics,
Center for Cancer Research, National Cancer Institute,
National Institute of Health, Bethesda, Maryland
Drug resistance and disease progression are common in multiple myeloma (MM) patients, underscoring the need for new therapeutic combinations. […] We hypothesized that effective combinations would reduce MYC expression and enhance p16 activity. […] These preclinical data identify potentially useful drug combinations for evaluation in drug-resistant MM and reveal potential mechanisms of combined drug sensitivity.
Described herein is the primary MIPE qHTS used to cherrypick compounds. Validated compounds were then further tested for potential synergistic activiy.
[1] Peat TJ, Gaikwad SM, Dubois W, Gyabaah-Kessie N, Zhang S, Gorjifard S, Phyo Z, Andres M, Hughitt VK, Simpson RM, Miller MA, Girvin AT, Taylor A, Williams D, D'Antonio N, Zhang Y, Rajagopalan A, Flietner E, Wilson K, Zhang X, Shinn P, Klumpp-Thomas C, McKnight C, Itkin Z, Chen L, Kazandijian D, Zhang J, Michalowski AM, Simmons JK, Keats J, Thomas CJ, Mock BA. Drug combinations identified by high-throughput screening promote cell cycle transition and upregulate Smad pathways in myeloma. Cancer Lett. 2023 Aug 1;568:216284. doi: 10.1016/j.canlet.2023.216284. Epub 2023 Jun 24. PMID: 37356470; PMCID: PMC10408729.
SEQUENCE No. (e.g., 1, 2, 3, etc.); […] (e.g., Cells, Incubation, Reagent, etc.); VALUE and DESCRIPTION.
1; Cells; 5 uL; white, solid bottom 1536-well Greiner assay plate.
2; Compounds; 23 nL; Kalypsis pin tool (Wako USA) equipped with a 1536-well pin head to transfer to the assay plates.
3; Incubation; 48 hours; 37C incubation.
4; Reagent;5uL; CellTiter Glo (Promega).
5; Detector; 425V; Luminescence; Viewlux PerkinElmer.
NOTES (numbers refer to Sequence numbers above)
1. The cell-based screening methods employed in this study were like those previously published. Briefly, the corresponding myeloma cell lines were screened in 1,536-well plates with 500 cells, 5-uL per well for inhibition of cell viability (assessed by measuring ATP levels with CellTiterGlo).
2. NCATS MIPE 4.0 library of approved and investigational drugs were added using the Kalypsis pin tool. Wells treated with DMSO only for 100% viability and media only wells for 0% viability were used as controls.
3. The assay plates were covered and incubated for 48 hours in a 37C, 5% CO2 incubator with controlled humidity.
4. After 48 hours, CellTilter-GloTM luminescent substrate mix (Promega) reagent was added to the assay plate and plates we incubated for 5 min at room temperature.
5. Signal was measured as median relative luminescence units on a ViewLux (PerkinElmer) multiplate reader.
[1] Heske CM, Davis MI, Baumgart JT, Wilson K, Gormally MV, Chen L, Zhang X, Ceribelli M, Duveau DY, Guha R, Ferrer M, Arnaldez FI, Ji J, Tran HL, Zhang Y, Mendoza A, Helman LJ, Thomas CJ. Matrix Screen Identifies Synergistic Combination of PARP Inhibitors and Nicotinamide Phosphoribosyltransferase (NAMPT) Inhibitors in Ewing Sarcoma. Clin Cancer Res. 2017 Dec 1;23(23):7301-7311. doi: 10.1158/1078-0432.CCR-17-1121. Epub 2017 Sep 12. PMID: 28899971; PMCID: PMC6636827.
Potency means the concentration at half of the fitted maximal effect.

| SMILES | Potency |
| --- | --- |
| C=C[C@@H]1CN2CCC1C[C@@H]2[C@@H](O)c1ccnc2ccccc12 (stereo not given in full) | 8.33 µM (active) |
| COc1ccc2c(c[n+](C)c3c4cc5c(cc4ccc23)OCO5)c1OC | 7.43 µM (active) |
| c1ccc(CCCN2CCN(CCOC(c3ccccc3)c3ccccc3)CC2)cc1 | 10.5 µM (active) |
| C[C@](O)(COc1ccc(C#N)cc1)C(=O)Nc1ccc(C#N)c(C(F)(F)F)c1 | 18.7 µM (active) |
| COc1cccc2c1[C@]13CCN(CC4CC4)[C@H](C2)[C@]1(OC)CCC(=O)C3 | inactive |
| CC(=O)N(C)c1cccc(-c2ccnc3c(C(=O)c4cccs4)cnn23)c1 | inactive |
| C[C@@H]1CC[C@H]2[C@@H](C)C(=O)O[C@@H]3O[C@@]4(C)CC[C@H]1[C@]32OO4 | 0.469 µM (active) |
| CN[C@@H]1Cc2cccc3[nH]c(=O)n(c23)C1 | inactive |
| Cc1[nH]nc2ccc(-c3cncc(OC[C@@H](N)Cc4c[nH]c5ccccc45)c3)cc12 | 2.35 µM (active) |
| CCCC[N+]1(C)[C@H]2CC(OC(=O)[C@H](CO)c3ccccc3)C[C@H]1[C@H]1O[C@H]12 (stereo not given in full) | inactive |
| N=c1c2c(-c3ccccc3)c(-c3ccccc3)n(Cc3ccccc3)c2ncn1C1CCC(O)CC1 (stereo not given) | 4.18 µM (active) |
| CC(=CCCC1=CCC(C2=CC(=O)OC2O)OC1O)CCC1=C(C)CCCC1(C)C (stereo not given) | inactive |
| Cc1ccccc1-n1c(Cn2cnc3c(N)ncnc32)nc2cccc(C)c2c1=O | 0.187 µM (active) |
| CCNC(=O)C[C@@H]1N=C(c2ccc(Cl)cc2)c2cc(OC)ccc2-n2c(C)nnc21 | 2.09 µM (active) |
| COC1=CC(C)=C[C@@H](C)[C@@H](O)[C@@H](C)CC(C)=CC=C[C@H](OC)[C@H]([C@@H](C)[C@@H](O)[C@H](C)[C@@]2(O)C[C@@H](O)[C@H](C)[C@@H](C(C)C)O2)OC1=O | 0.0083 µM (active) |
| C[C@@]12OC(=O)[C@]1([C@@H](O)[C@@H]1C=CCCC1)NC(=O)[C@H]2CCCl | 0.001 µM (active) |
| Cc1c(C(=O)Nc2cccc(C(F)(F)F)c2)cc(-c2ccccc2)n1CCCN1CCOCC1 | 11.8 µM (active) |
| CC(C)(O)C=CC(=O)[C@](C)(O)[C@H]1[C@H](O)C[C@]2(C)[C@@H]3CC=C4[C@@H](C=C(O)C(=O)C4(C)C)[C@]3(C)C(=O)C[C@@]12C | 0.0296 µM (active) |
| CC(C)N(CCNC(=O)CN1CCCC1=O)C(C)C | inactive |
| Cc1ccccc1-n1c(Cn2ncc3c(N)ncnc32)nc2cccc(C)c2c1=O | 0.264 µM (active) |

| SMILES | Potency |
| --- | --- |
| CC(C)(O)C(=O)Nc1ccc([N+](=O)[O-])c(C(F)(F)F)c1 | 9.35 µM (active) |
| C=C1C[C@H]2[C@H]3CCC(=O)[C@@]3(C)CC[C@@H]2[C@@]2(C)C=CC(=O)C=C12 | 16.6 µM (active) |
| COC1=C[C@@H]2[C@@H]3Cc4ccc(OC)c(O)c4[C@]2(CCN3C)CC1=O | 2.96 µM (active) |
| COc1ccc(N(C(=O)Oc2c(C)cccc2C)c2ccnc(Nc3ccc(N4CCN(C)CC4)cc3)n2)c(OC)c1 | 2.64 µM (active) |
| N#C[C@H](O[C@@H]1O[C@H](CO[C@@H]2O[C@H](CO)[C@H](O)[C@H](O)[C@H]2O)[C@H](O)[C@H](O)[C@H]1O)c1ccccc1 | 18.7 µM (active) |
| O=C(NCC1CCOCC1)c1cnc(Nc2ccc(Cl)cc2Cl)nc1C(F)(F)F | 4.69 µM (active) |
| CCc1c(C(=O)C(N)=O)c2c(OCC(=O)O)cccc2n1Cc1ccccc1 | inactive |
| CC(=O)OCC1=C(C(=O)O)N2C(=O)[C@@H](N)[C@@H]2SC1 | inactive |
| CC(C)(C)[C@]1(O)C[C@@H]2OC(=O)C[C@@]23C(=O)O[C@@H]2OC(=O)[C@H](O)C213 (stereo not given in full) | inactive |
| Cc1c(C(=O)c2cccc3ccccc23)c2cccc3c2n1[C@H](CN1CCOCC1)CO3 | 14.8 µM (active) |
| CSCC[C@@H](NC(=O)[C@@H](Cc1ccccc1)NC(=O)CNC(=O)CNC(=O)[C@@H](N)Cc1ccc(O)cc1)C(=O)O | inactive |
| COc1ccc2c(c1)CN(C)CC2c1ccc(Cl)c(Cl)c1 (stereo not given) | 0.209 µM (active) |
| C[C@@H]1CC[C@@]2(OC1)O[C@H]1C[C@H]3[C@@H]4CC=C5C[C@@H](O[C@@H]6O[C@H](CO)[C@@H](O[C@@H]7O[C@@H](C)[C@H](O)[C@@H](O)[C@@H]7O)[C@H](O)[C@@H]6O[C@@H]6O[C@@H](C)[C@H](O)[C@@H](O)[C@@H]6O)CC[C@]5(C)[C@@H]4CC[C@]3(C)[C@@H]1[C@H]2C | 3.32 µM (active) |
| C1=C2CCCN[C@H]2[C@@H]2C[C@H]1[C@@H]1CCCCN1C2 | inactive |
| CC1=NN=C(c2ccc(N)cc2)c2cc3c(cc2C1)OCO3 | inactive |
| O=C(O)CNC(=O)c1c(O)c2ccccc2n(Cc2ccccc2)c1=O | inactive |
| CC(C)(C)c1cc(C=C(C#N)C#N)cc(Br)c1O | 3.72 µM (active) |
| c1ccc2c(CN3CCNCC3)cccc2c1 | inactive |
| C[C@]12CC[C@H]3[C@@H](CCC4=CC(=O)CC[C@@]43C)[C@H]1CC[C@H]2O | inactive |
| CC=C(C)C(=O)N[C@@H](c1ccccc1)[C@@H](O)C(=O)O[C@H]1C[C@@]2(O)[C@@H](OC(=O)c3ccccc3)[C@@H]3[C@]4(OC(C)=O)CO[C@@H]4C[C@H](O)[C@@]3(C)C(=O)[C@H](OC(C)=O)C(=C1C)C2(C)C | inactive |

Reference: PubChem BioAssay (NCATS)
